Records with an inconclusive call do not appear. Calls of active or inactive are those of the source. Unless noted, calls follow the shape of the dose curve; as a rule, active = well fitted curve in the direction sought with a large enough effect in the repeat runs; inconclusive = weak or mixed curves; inactive = no such curve, though single readings can be large; an effect the other way counts as inactive or inconclusive.
Experiments:
[1] = A CellTox Green Cytotoxicity Assay to monitor cytotoxicity in HEK293 cells - 16 hour (AID 1224888); also: nearly all actives have a fitted effect of over 35% in size
Method in brief: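 HEK293 cells, 600/well, were preincubated 5 hours and then exposed to compounds at 37 C for up to 40 hours. A cell-impermeant cyanine dye staining dead-cell DNA was read by fluorescence at 0, 8, 16, 24, 32 and 40 h time points.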

[2] = qHTS RealTime-Glo MT Cell Viability Assay in HepG2 cells - 0 hour (AID 1224889); also: nearly all actives have a fitted effect of over 50% in size
Method in brief: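 Compound treatment began 5 h after plating HepG2 cells (600/well) with NanoLuc luciferase and prosubstrate. Plates stayed at 37 C for 40 h; luminescence was captured at six time points, 0 h through 40 h.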

[3] = A CellTox Green Cytotoxicity Assay to monitor cytotoxicity in HepG2 cells - 8 hour (AID 1224890); also: nearly all actives have a fitted effect of over 45% in size
Method in brief: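 HepG2 cells, 600/well, preincubated 5 h with CellTox Green dye, then exposed to Tox21 compounds in DMSO at 37 C for up to 40 h. Dead-cell DNA fluorescence read at the indicated time point.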

[4] = qHTS assay to identify small molecule antagonists of the estrogen receptor alpha (ER-alpha) signaling pathway using the BG1 cell line in the presence of 0.1 nM 17-beta-estradiol - cell viability counter screen (AID 1259241); also: nearly all actives have a fitted effect of over 40% in size
Method in brief: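 Estradiol-stimulated (0.1 nM) VM7Luc4E2 cells exposed to compounds 22 hr; viability measured by fluorescence of cleaved CellTiter-Fluor substrate after 30 min.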

[5] = qHTS assay to identify small molecule antagonists of the androgen receptor (AR) signaling pathway using the MDA cell line in the presence of 0.5 nM R1881 - cell viability counter screen (AID 1259242); also: nearly all actives have a fitted effect of over 45% in size
Method in brief: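 MDA-kb2 cells (MMTV-luciferase, AR/GR responsive) were treated with compounds plus 0.5 nM R1881 (final) for 16 hr at 37C, 0% CO2. Viability was then read in the same wells as live-cell protease fluorescence (CellTiter-Fluor, 30 min).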

[6] = target: Estrogen receptor (Homo sapiens) (UniProt P03372); test: qHTS assay to identify small molecule antagonists of the estrogen receptor alpha (ER-alpha) signaling pathway using the BG1 cell line in the presence of 0.1 nM 17-beta-estradiol (AID 1259244); also: nearly all actives have a fitted effect of over 50% in size
Method in brief: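 VM7Luc4E2 cells (endogenous full-length ER-alpha, 4×ERE-luciferase), kept 5 days in phenol red-free, charcoal-stripped FBS medium; 4,000 cells/well. Compounds added with 0.1 nM (final) 17beta-estradiol, 22 hr at 37C; luminescence read with ONE-Glo after 30 min.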

[7] = qHTS assay to identify small molecule HDAC inhibitors (AID 1259364); also: top concentration of the series differs between compounds; nearly all actives have a fitted effect of over 45% in size
Method in brief: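 Wild-type HCT-116 cells, plated overnight at 37 C, exposed to compounds 2 hr at 37 C; luminogenic HDAC-Glo substrate then added 30 min at room temperature. Luminescence reports relative endogenous class I/II HDAC activity.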

[8] = qHTS assay to identify small molecule antagonists of the sonic hedgehog signaling (Shh) pathway - cell viability counter screen (AID 1259367); also: nearly all actives have a fitted effect of over 55% in size
Method in brief: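 NIH/3T3-derived Gli1-Luc reporter cells (2,000 per well) rested 4 hr at 37 C, then received DMSO compounds plus conditioned medium. After 23 hr of treatment, CellTiter-Fluor was added for 1 hr at 37C and fluorescence read.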

[9] = qHTS assay to identify small molecule agonists of the sonic hedgehog signaling (Shh) pathway (AID 1259368; calls by dose curve;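 also: NIH/3T3-derived 3T3Gli1-Luc cells carrying a stable Gli1-driven firefly luciferase reporter; series mostly up to about 92 µM; nearly all actives have a fitted effect of over 15% in size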)
Method in brief: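 NIH/3T3-derived 3T3Gli1-Luc cells with stably integrated Gli1-driven firefly luciferase, 2,000 cells/well, compounds added after 4 hr. Incubated 24 hr at 37C, 5% CO2; luminescence read after 30 min with luciferase reagent at room temperature.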

[10] = qHTS assay to identify small molecule antagonists of the sonic hedgehog signaling (Shh) pathway (AID 1259369; calls by dose curve; also: nearly all actives have a fitted effect of over 45% in size)
Method in brief: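 NIH/3T3-derived Gli1-Luc reporter cells plated 4 h, dosed with compound, then stimulated with conditioned medium for 24 h at 37 C. Firefly luciferase luminescence read after 30 min with detection reagent at room temperature.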

[11] = target: Estrogen receptor beta (Homo sapiens) (UniProt Q92731); test: qHTS assay to identify small molecule agonists of the estrogen receptor beta (ER-beta) signaling pathway (AID 1259377; active = well fitted activation curve with a large enough effect in the signal ratio in the repeat runs, not every such curve was filed as active; the % refers to the signal ratio)
Method in brief: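 Read-out: beta-lactamase FRET fluorescence. Cell line: ER-beta-UAS-bla HEK293T in 2% charcoal-stripped FBS. Exposure: 16 hr at 37C. Substrate step: 2 h at room temperature.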

[12] = target: Estrogen receptor beta (Homo sapiens) (UniProt Q92731); test: qHTS assay to identify small molecule antagonists of the estrogen receptor beta (ER-beta) signaling pathway (AID 1259378; active = well fitted inhibition curve with a large enough effect in the signal ratio in the repeat runs, not every such curve was filed as active; the % refers to the signal ratio)
Method in brief: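 ER-beta-UAS-bla HEK293T (GripTite) cells in 2% charcoal-stripped FBS medium were preincubated 6 hr at 37C, dosed with compound, then stimulated with 1 nM E2 (final) for 16 hr; beta-lactamase reporter read by B/G FRET fluorescence after 2 hr substrate loading.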

[13] = qHTS assay to identify small molecule agonists of the androgen receptor (AR) signaling pathway in the presence of an antagonist - cell viability counter screen (AID 1259379);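 also: MDA-kb2 human breast cancer cells carrying an MMTV luciferase reporter; series mostly up to about 92 µM; nearly all actives have a fitted effect of over 25% in size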
Method in brief: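 MDA-kb2 cells (MMTV-luciferase, AR/GR), 3,000/well, 5 h attachment, then 3.0 µM nilutamide (final) and compounds at 15 concentrations. Viability by CellTiter-Fluor fluorescence after 16 h at 37 °C, 0% CO2, in the reporter wells.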

[14] = qHTS assay to identify small molecule agonists of the estrogen receptor beta (ER-beta) signaling pathway - cell viability counter screen (AID 1259380); also: nearly all actives have a fitted effect of over 30% in size
Method in brief: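 ER-beta-UAS-bla HEK293T cells in medium with 2% charcoal-stripped FBS, pre-incubated 6 hr, then treated 16 hr at 37C. Cytotoxicity read in the same wells by CellTiter-Glo luminescence after 30 min at room temperature.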

[15] = qHTS assay to identify small molecule antagonists of the estrogen receptor beta (ER-beta) signaling pathway - cell viability counter screen (AID 1259382); also: series mostly up to about 92 µM; nearly all actives have a fitted effect of over 55% in size
Method in brief: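 ER-beta-UAS-bla HEK293T cells in 2% charcoal-stripped FBS medium, treated with compound plus 1 nM 17-beta-estradiol for 16 h at 37C. Viability read by CellTiter-Glo luminescence after 30 min at room temperature in the same wells.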

[16] = qHTS assay to identify small molecule HDAC inhibitors - cell viability counter screen (AID 1259365); also: series mostly up to about 92 µM; nearly all actives have a fitted effect of over 50% in size
Method in brief: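 After overnight seeding at 1,500 cells per well, wild-type HCT-116 cultures took up compounds in DMSO for 2hr at 37 C. Viable cell content came from luminescence with CellTiter-Glo.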

[17] = qHTS assay to identify small molecule agonists of the sonic hedgehog signaling (Shh) pathway - cell viability counter screen (AID 1259366); also: nearly all actives have a fitted effect of over 50% in size
Method in brief: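 Same-well cytotoxicity read. Gli1-Luc reporter 3T3 cells; compounds 24hr, 37C/5% CO2; CellTiter-Fluor fluorescence.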

[18] = qHTS assay to identify small molecule phospholipidosis (PLD) inducers (AID 1259344; active = well fitted curve in the direction sought with a large enough effect; an effect the other way counts as inactive or inconclusive)
Method in brief: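 HepG2 cells on collagen I, attached 4 h at 37 C, were co-treated with compound and LipidTOX Red dye for 24 h at 37 C, then fixed with paraformaldehyde plus Hoechst 33342 and imaged by high-content microscopy for phospholipid accumulation.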
% is scaled to controls: 0 for no effect and ±100 for the full control effect.

Estrogen receptor (Homo sapiens), sequence (P03372 whole entry, looked up): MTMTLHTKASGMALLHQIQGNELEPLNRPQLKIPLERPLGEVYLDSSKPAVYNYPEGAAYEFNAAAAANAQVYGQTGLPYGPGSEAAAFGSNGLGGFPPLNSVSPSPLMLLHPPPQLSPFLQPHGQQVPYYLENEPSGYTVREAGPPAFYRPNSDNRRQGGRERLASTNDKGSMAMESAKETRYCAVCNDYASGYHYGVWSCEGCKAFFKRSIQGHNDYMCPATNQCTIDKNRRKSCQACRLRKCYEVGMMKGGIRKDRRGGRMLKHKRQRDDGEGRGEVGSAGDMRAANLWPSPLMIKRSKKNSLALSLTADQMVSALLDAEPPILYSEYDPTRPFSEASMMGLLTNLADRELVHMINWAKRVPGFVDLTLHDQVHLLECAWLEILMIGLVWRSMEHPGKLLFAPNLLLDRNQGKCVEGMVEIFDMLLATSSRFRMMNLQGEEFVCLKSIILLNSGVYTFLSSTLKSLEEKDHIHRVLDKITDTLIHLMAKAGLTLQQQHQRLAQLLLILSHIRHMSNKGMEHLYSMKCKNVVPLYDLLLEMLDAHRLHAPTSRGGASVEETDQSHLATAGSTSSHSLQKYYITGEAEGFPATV
Estrogen receptor beta (Homo sapiens), sequence (Q92731 whole entry, looked up): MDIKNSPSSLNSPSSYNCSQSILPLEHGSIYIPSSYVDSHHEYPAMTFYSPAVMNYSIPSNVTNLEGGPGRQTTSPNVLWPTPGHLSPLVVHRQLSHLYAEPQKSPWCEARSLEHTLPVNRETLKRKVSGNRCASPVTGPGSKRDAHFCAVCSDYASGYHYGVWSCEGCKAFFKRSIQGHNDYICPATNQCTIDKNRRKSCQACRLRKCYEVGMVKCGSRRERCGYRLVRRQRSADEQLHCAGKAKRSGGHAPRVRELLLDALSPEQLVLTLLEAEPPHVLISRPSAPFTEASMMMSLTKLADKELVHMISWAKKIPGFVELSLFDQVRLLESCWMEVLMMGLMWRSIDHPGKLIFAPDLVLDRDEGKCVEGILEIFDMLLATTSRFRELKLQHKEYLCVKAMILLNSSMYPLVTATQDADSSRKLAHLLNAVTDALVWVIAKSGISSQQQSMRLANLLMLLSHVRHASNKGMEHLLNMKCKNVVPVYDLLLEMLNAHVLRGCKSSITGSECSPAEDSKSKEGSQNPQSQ

CCC(C)C(C)=O (stereo not drawn)
inactive: Potency [1] | Potency [2] | Potency [3] | outcome [4] | outcome [5] | outcome [6] | Potency [7] | outcome [8] | outcome [9] | Potency [10] | Potency [11] | Potency [12] | outcome [13] | outcome [14] | outcome [15]

CCc1occc(=O)c1O
inactive: Potency [1] | Potency [2] | Potency [3] | outcome [4] | outcome [5] | outcome [6] | outcome [16] | outcome [17] | outcome [8] | Potency [10] | outcome [14] | outcome [15]

N#Cc1ccccc1O
inactive: Potency [1] | Potency [2] | Potency [3] | outcome [4] | outcome [5] | outcome [6] | outcome [16] | outcome [17] | outcome [8] | outcome [9] | Potency [10] | outcome [13] | outcome [14] | outcome [15]

CCCCCCCCCCCCCCC(=O)NC(CO)CCCCCCCCCCCCCC (stereo not drawn)
inactive: Potency [1] | Potency [2] | Potency [3] | outcome [4] | outcome [5] | outcome [6] | Potency [7] | outcome [16] | outcome [9] | Potency [10] | Potency [11] | Potency [12] | outcome [13] | outcome [14] | outcome [15]

OCC(O)CN1CCN(c2ccccc2)CC1 (stereo not drawn)
inactive: Potency [1] | Potency [2] | Potency [3] | outcome [4] | outcome [5] | outcome [18] | Potency [7] | outcome [16] | outcome [17] | outcome [8] | Potency [10] | outcome [13] | outcome [14] | outcome [15]

CC(C)=CCC[C@@](C)(O)[C@H]1CC=C(C)CC1
inactive: Potency [1] | Potency [2] | Potency [3] | outcome [4] | outcome [5] | outcome [18] | Potency [7] | outcome [16] | outcome [17] | outcome [8] | outcome [9] | Potency [10] | Potency [12] | outcome [13] | outcome [14] | outcome [15]

CC(C)(CO)C(O)C(=O)NCCCO (stereo not drawn)
inactive: Potency [1] | Potency [2] | Potency [3] | outcome [4] | outcome [5] | outcome [6] | outcome [16] | outcome [17] | outcome [8] | Potency [10] | Potency [11] | Potency [12] | outcome [13] | outcome [14] | outcome [15]

C=CCCCC
inactive: Potency [1] | Potency [2] | Potency [3] | outcome [4] | outcome [5] | outcome [6] | outcome [16] | outcome [17] | outcome [8] | Potency [10] | outcome [13] | outcome [15]

CC1=C(O)C(=O)C(C)O1 (stereo not drawn)
inactive: Potency [1] | Potency [2] | Potency [3] | outcome [4] | outcome [5] | outcome [6] | Potency [7] | outcome [8] | Potency [10] | Potency [12] | outcome [13] | outcome [14]

O=C[O][Al]([O]C=O)[O]C=O
inactive: Potency [1] | Potency [2] | Potency [3] | outcome [4] | outcome [5] | outcome [6] | outcome [16] | outcome [8] | Potency [10] | outcome [13] | outcome [15]

C[Si]1(C)O[Si](C)(C)O[Si](C)(C)O[Si](C)(C)O[Si](C)(C)O1
inactive: Potency [1] | Potency [2] | Potency [3] | outcome [4] | outcome [5] | outcome [6] | Potency [7] | outcome [17] | outcome [8] | outcome [9] | Potency [10] | outcome [13] | outcome [14] | outcome [15]

CC(=O)CCC1=C(C)CCCC1(C)C
inactive: Potency [1] | Potency [2] | Potency [3] | outcome [4] | outcome [5] | outcome [6] | Potency [7] | outcome [17] | outcome [9] | Potency [11] | Potency [12] | outcome [15]

CCOc1cccc(N)c1
inactive: Potency [1] | Potency [2] | Potency [3] | outcome [4] | outcome [5] | outcome [6] | outcome [16] | outcome [8] | outcome [9] | Potency [10] | Potency [11] | Potency [12] | outcome [13] | outcome [14] | outcome [15]

O=S(=O)(O)c1ccc2c(N=Nc3ccc(S(=O)(=O)O)c4ccccc34)c(O)c(S(=O)(=O)O)cc2c1
inactive: activity change [1] 8.43% [at 6.97 µM, hits give high values] | activity change, negative = cytotoxicity [2] 7.14% [at 6.97 µM] | cytotoxicity increase [3] -1.78% [at 6.97 µM] | activity change, negative = cytotoxicity [4] -26.3% [at 8.39 µM] | viability change, negative = cytotoxic [5] -14.9% [at 8.39 µM] | outcome [18] | activity change, negative = inhibition [7] 1.26% [at 8.39 µM] | activity change, negative = cytotoxicity [16] -10.4% [at 8.39 µM] | viability change, negative = cytotoxic [17] -12.8% [at 8.39 µM] | activity change [9] -2.14% [at 8.39 µM] | activity change, negative = inhibition [10] 39.1% [at 8.39 µM] | activity change, negative = cytotoxicity [13] -15.5% [at 8.39 µM] | activity change, negative = cytotoxicity [14] 3.66% [at 8.39 µM]

c1ccc(B(c2ccccc2)c2ccccc2)cc1
inactive: Potency [1] | Potency [2] | Potency [3] | outcome [4] | outcome [5] | outcome [6] | outcome [16] | outcome [17] | outcome [8] | outcome [9] | Potency [10] | outcome [13] | outcome [15]

Source: PubChem BioAssay (Tox21)
